Compounds with a hit are over-represented: about 2.2% of the library has one in this group of screens.
Ba/F3 V617F tox: reduce viability of Ba/F3 cells dependent on JAK2V617F; 220,000 compounds, 1.1% hits; AID 1446; inhibition, % at 5.6 µM; Ba/F3 EpoR-JAK2V617F viability, ATP luminescence;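 active = inhibition above the campaign mean plus 3 SD over all tested compounds, cut at about 24% in these data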;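 also: cytokine-independent growth of Ba/F3 cells driven by EpoR plus mutant JAK2; 0% = DMSO-treated cells and 100% = JAK inhibitor I control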
BaF3 parental: parental Ba/F3 viability inhibition as JAK2V617F counter-screen; 220,000 compounds, 1.1% hits; AID 1486; inhibition, % at 5.6 µM; CellTiter-Glo ATP luminescence;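 active = inhibition above a per-campaign cutoff, the mean inhibition of all tested compounds plus 3 SD, cut at about 27% in these data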;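 also: 0% = DMSO wells and 100% = JAK Inhibitor I control wells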
aSyn 5UTR inh: 5' untranslated region of α-synuclein, MLPCN primary screen; alpha-synuclein 5'UTR reporter, inhibitor activity; inhibition, % (tested at 7.5 µM); 300,000 compounds, 0.82% hits; AID 1813; in the data active = inhibition above about 60%; inconclusive = no clear call, values can overlap the other calls;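 also: H4 neuroglioblastoma cells stably carrying SNCA 5'UTR luciferase fusion; 0% = DMSO wells and 100% = positive control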
APP transl inh: APP translation inhibition; SH-SY5Y APP 5'UTR-luciferase reporter, luminescence; inhibition, % at 2 µM; 190,000 compounds, 0.82% hits;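 active = inhibition above a set limit, derived from the sample mean plus 3 SD, cut at about 45% in these data; inconclusive = one replicate passes the limit while the other fails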
KLF5 inh: suppresses KLF5 promoter-driven expression; inhibition, % at 5 µM; 290,000 compounds, 0.23% hits; DLD-1 KLF5 promoter-luciferase reporter, luminescence;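 active = inhibition above a per-plate limit of that plate's mean compound inhibition plus 3 SD, cut at about 60% in these data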;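 also: 0% = DMSO wells and 100% = LY294002 at 200 µM; higher means less KLF5 promoter-driven luciferase light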
IEC-6 tox: IEC-6 cytotoxicity, counter-screen for KLF5 inhibitors | luminescence viability | inhibition, % at 5 µM | 290,000 compounds, 0.78% hits; in the data active = inhibition above about 22%;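 also: 0% = plate median of test compound wells and 100% = cytotoxic reference compound wells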
The depositor's hits bear a star; ? = inconclusive; . = not tested or not shown.

SMILES	Ba/F3 V617F tox	BaF3 parental	aSyn 5UTR inh	APP transl inh	KLF5 inh	IEC-6 tox
CN(C)CCn1c(SCc2ccccc2C#N)nc2c(sc3ccccc32)c1=O	.	.	-53	.	-37	2
CCOC(=O)N1CCC(NC(=O)c2ccc3c(c2)sc2nc(-c4ccc(OC)cc4)cn23)CC1	0	27*	-98	-1	-2	2
Cc1ccc(C(=O)Nc2cccc(C(=O)NC3CCCC3)c2)cc1	.	.	-54	.	-58	5
CC(=O)c1c(O)cc(=O)oc1-c1ccc(C)cc1	.	.	6	.	.	.
COc1ccc(-n2c(-c3ccc(Br)cc3)c[n+]3c2CCCCC3)cc1	76*	64*	2	0	-30	18
Oc1ccc(Nc2nc(-c3ccc4ccccc4c3)cs2)cc1	99*	57*	-210	2	-190	4
Cc1ccc2nc(N(CCCN(C)C)C(=O)c3ccc(S(=O)(=O)N4CCc5ccccc5C4)cc3)sc2c1	.	.	88*	.	-16	-6
CCn1nnnc1SCC(=O)c1cccc(OC)c1	0	45*	31	-5	-22	-2
COc1cccc(/C=N/NC(=O)C(=O)N/N=C/c2cccc(OC)c2O)c1O	-1	1	.	1	-5	4
Cc1cc(NC(=O)c2ccccc2)c(Cl)cc1N	-4	-3	64*	.	-4	-4
O=C(OCCN1C(=O)c2cccc3c(N4CCOCC4)ccc(c23)C1=O)c1ccc(Cl)cc1	-2	4	53	50*	-2	-4
N#CC(C#N)=C1C=CC=CN1/C(=C\c1ccco1)C(=O)c1ccc(Br)cc1	-3	2	.	93*	-6	4
CC1(C)Cc2nc3sc4c(SCC(=O)O)ncnc4c3cc2CO1	0	-1	47	.	27	-3
CCCC(=O)NC(c1ccc(OC)c(OC)c1)c1cc(Cl)c2cccnc2c1O (configuration not stated)	-5	2	50	53*	-3	-1
CC(=O)c1c(C)[nH]c(C(=O)OCCOc2ccccc2)c1C	-3	3	67*	-212	-63	7
C[n+]1c2n(c3ccccc31)N=C(c1ccc(Cl)cc1)CS2	78*	67*	-29	-4	-2	-1
CCCOc1ccc(/C=N/Nc2ccccc2[N+](=O)[O-])c(O)c1	-3	4	62*	-173	-28	-2
O=C(Nc1ccccc1C(F)(F)F)N1CCN(c2ccccn2)CC1	0	89*	-4	-10	-11	5
O=C(Cn1nc(-c2ccccc2)c2ccccc2c1=O)NCCO	.	.	11	.	0	2
CCOC(=O)C(C)Oc1cccc2c(=O)n(CC(=O)NCc3ccc4c(c3)OCO4)ccc12 (configuration not stated)	59*	42*	65*	-6	17	18
C=CCNC(=S)/N=c1/ccccn1CC	15	29*	3	.	9	-6
CCC1CN(C(=O)N2CCC(C(=O)NCc3cc(OC)c(OC)c(OC)c3)CC2)c2ccccc2O1 (configuration not stated)	.	.	3	.	12	1
O=c1[nH]c(/C=C/c2cccc3ccccc23)nc2ccccc12	3	3	-104	-16	2	7
COc1cccc(CNC(=O)CCCc2nnc3n(C)c(=O)c4sccc4n23)c1	.	.	-8	.	-14	3
Oc1ccc2ccccc2c1N=Nc1ccccn1	5	5	75*	83*	11	8
SMILES	Ba/F3 V617F tox	BaF3 parental	aSyn 5UTR inh	APP transl inh	KLF5 inh	IEC-6 tox
O=C1/C(=C/c2ccncc2)Cc2ccccc21	.	.	11	.	.	.
CCOC(=O)c1cnc(-n2nc(C)cc2C)nc1NNc1ncc(-c2ccccc2)cn1	-3	1	83*	.	-10	-1
CCc1ccc(/C=C2\SC(=S)N(CCC(=O)Nc3cc(C)on3)C2=O)cc1	-2	4	69*	3	-3	-4
O=c1cccc2c1c1cc[nH]c3ccc(=O)n2c31	.	.	79*	.	.	.
CC(C)(C)C1CCC(OC(=O)C[N+]2(C)CCCCC2)CC1 (configuration not stated)	32*	41*	-4	8	-15	-3
Cn1c(N)c(C(=O)COC(=O)CC2CC3CCC2C3)c(=O)n(C)c1=O (configuration not stated)	-1	60*	6	-12	-9	6
CCn1c(=N)c(C(=O)NC)cc2c(=O)n3cccc(C)c3nc21	.	.	.	-6	.	.
COc1cc(C2=NOC(C(=O)NCc3cccs3)C2)cc(OC)c1OC (configuration not stated)	82*	77*	24	.	42	21
Cc1nc2cc3ccccc3cc2n1C	7	15	-8	-1	-9	0
CCOc1ccc(S(=O)(=O)N2CCCC(C(=O)NCCN3CCOCC3)C2)cc1Cl (configuration not stated)	.	.	12	.	5	-3
CNc1ccccc1C(C)(C)c1cc(-c2cccc(OC)c2)no1	48*	56*	16	3	-19	-1
Cc1noc(C)c1C(=O)N1CCCC1	3	4	-9	5	-30	2
Cc1cccc(Nc2nc(N)nc(-c3oc4ccccc4c3C)n2)c1	-5	4	-23	.	-63	12
CC(C)(C)C1CCC(OC(=O)CN2CCOCC2)CC1 (configuration not stated)	0	4	-108	-16	10	-1
O=C(Nc1ccncc1)c1ccc(-c2ccccc2)cc1	4	32*	-127	-25	-58	-4
CCCCn1c(N)c(N(Cc2ccccc2OC)C(=O)CCC(C)C)c(=O)[nH]c1=O	.	.	-27	.	-16	-6
COc1ccc(CCn2c(N)c(C(=O)NCc3ccco3)c3nc4ccccc4nc32)cc1OC	-2	3	-51	9	-5	-3
COc1ccc(CN2CCC(C(=O)c3ccc(Cl)cc3)CC2)cc1	.	.	8	.	-16	-3
CCCc1n(CC(O)COC2CCCCC2)c2ccccc2[n+]1C (configuration not stated)	26*	55*	11	-11	-13	-3
COc1cc(/C=C2/SC(=Nc3ccc(O)cc3)NC2=O)ccc1O	75*	72*	-23	.	36	13
COc1ccc(C)cc1NC(=S)N1CC(C)OC(C)C1 (configuration not stated)	.	.	-7	.	-51	3
O=C(Cn1c2[n+](c3ccc(C(F)(F)F)cc31)CCCCC2)c1cccc([N+](=O)[O-])c1	1	80*	-12	4	-26	6
Cc1sc2nc(-c3ccncc3)[nH]c(=O)c2c1-c1ccccc1	-2	-1	2	16	20	1
CCCc1nnc(NC(=O)c2nc(S(=O)(=O)Cc3ccc(C)cc3)ncc2Cl)s1	.	.	-9	.	-7	8
O=C(N/N=C/c1ccc([N+](=O)[O-])s1)c1cccc(Br)c1	6	10	67*	24	-1	12
CN1/C(=C\C(=O)COC(=O)c2ccccc2O)C(C)(C)c2ccccc21	-1	2	-8	.	1	2
Cc1[nH]n(-c2ccccc2)c(=O)c1/C=N/Nc1nncc(-c2ccccc2)n1	53*	36*	91*	82*	35	0
Cc1cc(O)c(C(=O)Nc2cccc(Cl)c2)c(=O)n1C	.	.	-104	.	-113	0
O=C1NCCN/C1=C\C(=O)c1ccccc1	-1	1	6	74*	-51	3

From PubChem BioAssay
